Test results published in the supplement of paper PMC10849652.
About 8,800 targets were measured; listed, in parts, are those with a hit and a random draw of the rest. About 0.5% of all pairs of compound and target were hits.

Columns and labels:
Assay in all cases: log2 fold change, soluble protein after heating vs DMSO (PISA); higher = thermal stabilisation; K562 lysate, 10 uM; active = over 0.2 and 3.5 SD of the protein, either way, in both replicates (recomputed)
lapatinib = compound: CS(=O)(=O)CCNCc1ccc(-c2ccc3ncnc(Nc4ccc(OCc5cccc(F)c5)c(Cl)c4)c3c2)o1 [lapatinib]
In short: (§1)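 The values are log-two fold changes in thermal stability compared with solvent controls and come from duplicates. They were obtained by TMTpro 16plex LC-MS/MS, with channel sums equalised, on the supernatant after 21,000xg for 90 min. That supernatant came from crude K562 extract at 1 mg/mL protein treated with 10 μM compound for 30 min, heated for 3 min across 48°C-58°C, pooled and brought to 0.5% NP-40 at 4°C.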

pictilisib = compound: CS(=O)(=O)N1CCN(Cc2cc3nc(-c4cccc5[nH]ncc45)nc(N4CCOCC4)c3s2)CC1 [pictilisib]
In short: as §1

crizotinib = compound: C[C@@H](Oc1cc(-c2cnn(C3CCNCC3)c2)cnc1N)c1c(Cl)ccc(F)c1Cl [crizotinib]
In short: as §1

[1] = compound: C[C@H](C1=CC=C(C=C1)C(=O)NC2=C3C=CNC3=NC=C2)N
In short: as §1

duvelisib = compound: C[C@H](Nc1ncnc2nc[nH]c12)c1cc2cccc(Cl)c2c(=O)n1-c1ccccc1 [duvelisib]
In short: as §1

gandotinib = compound: Cc1cc(Nc2cc(CN3CCOCC3)c3nc(C)c(Cc4ccc(Cl)cc4F)n3n2)n[nH]1 [gandotinib]
In short: as §1

tozasertib = compound: Cc1cc(Nc2cc(N3CCN(C)CC3)nc(Sc3ccc(NC(=O)C4CC4)cc3)n2)n[nH]1 [tozasertib]
In short: as §1

doramapimod = compound: Cc1ccc(-n2nc(C(C)(C)C)cc2NC(=O)Nc2ccc(OCCN3CCOCC3)c3ccccc23)cc1 [doramapimod]
In short: as §1

bafetinib = compound: Cc1ccc(NC(=O)c2ccc(CN3CC[C@H](N(C)C)C3)c(C(F)(F)F)c2)cc1Nc1nccc(-c2cncnc2)n1 [bafetinib]
In short: as §1

[2] = compound: Cc1cccc(CC(=O)N2CCc3c2ccc(-c2cn(C)c4ncnc(N)c24)c3F)n1
In short: as §1

nilotinib = compound: Cc1cn(-c2cc(NC(=O)c3ccc(C)c(Nc4nccc(-c5cccnc5)n4)c3)cc(C(F)(F)F)c2)cn1 [nilotinib]
In short: as §1

[3] = compound: Cc1nc(Nc2n[nH]c3c2CN(C(=O)N[C@H](CN(C)C)c2ccccc2)C3(C)C)c2sccc2n1
In short: as §1

dasatinib = compound: Cc1nc(Nc2ncc(C(=O)Nc3c(C)cccc3Cl)s2)cc(N2CCN(CCO)CC2)n1 [dasatinib]
In short: as §1

[4] = compound: Cc1ncc(-c2ccnc(Nc3ccc(S(C)(=O)=O)cc3)n2)n1C(C)C
In short: as §1

[5] = compound: Cn1cc(-c2ccc3c(c2)CCN3C(=O)Cc2cccc(C(F)(F)F)c2)c2c(N)ncnc21
In short: as §1

quisinostat = compound: Cn1cc(CNCC2CCN(c3ncc(C(=O)NO)cn3)CC2)c2ccccc21 [quisinostat]
In short: as §1

tipifarnib = compound: Cn1cncc1[C@@](N)(c1ccc(Cl)cc1)c1ccc2c(c1)c(-c1cccc(Cl)c1)cc(=O)n2C [tipifarnib]
In short: as §1

[6] = compound: NC(=O)Nc1cc(-c2cccc(F)c2)sc1C(=O)N[C@H]1CCCNC1
In short: as §1

[7] = compound: NC(=O)c1cnc(N[C@@H]2CCCC[C@@H]2N)nc1Nc1cccc(-n2nccn2)c1
In short: as §1

[8] = compound: NC1(c2ccc(-c3nc4ccn5c(=O)[nH]nc5c4cc3-c3ccccc3)cc2)CCC1
In short: as §1

Measured: log2 fold change

BRD4 (UniProt O60885)
inactive: lapatinib 0.044 | pictilisib 0.015 | crizotinib -0.03 | [1] -0.06 | duvelisib 0.013 | gandotinib 0.019 | tozasertib -0.031 | doramapimod 0.016 | bafetinib -0.024 | [2] -0.006 | nilotinib 0.034 | [3] -0.009 | dasatinib -0.018 | [4] 0.019 | [5] -0.001 | quisinostat -0.091 | tipifarnib -0.019 | [6] 0.013 | [7] -0.051 | [8] -0.008

BRD2 isoform 2 (UniProt P25440)
inactive: lapatinib 0.014 | pictilisib 0.012 | crizotinib 0.024 | [1] 0.128 | duvelisib -0.007 | gandotinib -0.133 | tozasertib 0 | doramapimod -0.084 | bafetinib -0.131 | [2] -0.186 | nilotinib 0.012 | [3] 0.15 | dasatinib 0.011 | [4] -0.024 | [5] -0.048 | quisinostat -0.028 | tipifarnib -0.035 | [6] 0.028 | [7] -0.161 | [8] -0.064

BSDC1 (UniProt Q9NW68)
inactive: lapatinib 0.088 | pictilisib -0.055 | crizotinib 0.012 | [1] -0.052 | duvelisib 0.016 | tozasertib -0.005 | doramapimod 0.098 | bafetinib -0.012 | [2] 0.019 | nilotinib 0.016 | [3] -0.009 | dasatinib 0.018 | [4] 0.027 | [5] -0.018 | quisinostat -0.024 | tipifarnib -0.093 | [6] 0.003 | [7] -0.023 | [8] 0.016
active: gandotinib 0.312

ATG7 (UniProt O95352)
Chain of UniProt O95352 (O95352 whole entry, looked up): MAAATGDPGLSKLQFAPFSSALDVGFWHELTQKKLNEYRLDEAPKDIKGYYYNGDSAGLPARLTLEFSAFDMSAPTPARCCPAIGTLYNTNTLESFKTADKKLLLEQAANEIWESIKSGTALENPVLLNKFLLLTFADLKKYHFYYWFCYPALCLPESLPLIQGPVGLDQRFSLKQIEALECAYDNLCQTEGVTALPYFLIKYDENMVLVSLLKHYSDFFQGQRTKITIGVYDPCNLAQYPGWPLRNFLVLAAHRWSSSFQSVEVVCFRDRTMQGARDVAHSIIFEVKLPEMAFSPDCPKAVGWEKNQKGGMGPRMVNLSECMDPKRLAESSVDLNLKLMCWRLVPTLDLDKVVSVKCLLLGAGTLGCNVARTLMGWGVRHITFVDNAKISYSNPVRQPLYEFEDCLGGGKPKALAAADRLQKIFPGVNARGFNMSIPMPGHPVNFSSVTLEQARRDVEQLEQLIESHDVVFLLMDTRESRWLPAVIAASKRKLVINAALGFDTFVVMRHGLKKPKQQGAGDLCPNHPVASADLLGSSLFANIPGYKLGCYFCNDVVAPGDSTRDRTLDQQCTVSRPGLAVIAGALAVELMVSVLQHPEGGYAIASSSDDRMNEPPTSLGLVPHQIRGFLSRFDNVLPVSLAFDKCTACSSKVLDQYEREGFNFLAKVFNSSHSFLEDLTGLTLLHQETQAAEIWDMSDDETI
inactive: lapatinib 0.006 | pictilisib -0.002 | crizotinib -0.015 | [1] -0.037 | duvelisib 0 | gandotinib -0.035 | tozasertib -0.015 | doramapimod 0.02 | bafetinib -0.024 | [2] 0.006 | nilotinib 0.02 | [3] -0.03 | dasatinib -0.026 | [4] -0.032 | [5] 0.037 | quisinostat -0.039 | tipifarnib 0.03 | [6] 0.058 | [7] 0.01 | [8] -0.02

BAG4 (UniProt O95429)
inactive: lapatinib 0.013 | pictilisib -0.174 | crizotinib 0.06 | [1] -0.056 | duvelisib 0.043 | gandotinib 0.102 | tozasertib 0.011 | doramapimod -0.043 | bafetinib -0.002 | [2] 0.004 | nilotinib -0.154 | [3] -0.039 | dasatinib 0.027 | [4] 0.014 | [5] 0.015 | quisinostat 0.019 | tipifarnib -0.011 | [6] 0.01 | [7] 0.018 | [8] 0.038

CDK9 isoform 2 (UniProt P50750)
Chain of UniProt P50750 (P50750 whole entry, looked up): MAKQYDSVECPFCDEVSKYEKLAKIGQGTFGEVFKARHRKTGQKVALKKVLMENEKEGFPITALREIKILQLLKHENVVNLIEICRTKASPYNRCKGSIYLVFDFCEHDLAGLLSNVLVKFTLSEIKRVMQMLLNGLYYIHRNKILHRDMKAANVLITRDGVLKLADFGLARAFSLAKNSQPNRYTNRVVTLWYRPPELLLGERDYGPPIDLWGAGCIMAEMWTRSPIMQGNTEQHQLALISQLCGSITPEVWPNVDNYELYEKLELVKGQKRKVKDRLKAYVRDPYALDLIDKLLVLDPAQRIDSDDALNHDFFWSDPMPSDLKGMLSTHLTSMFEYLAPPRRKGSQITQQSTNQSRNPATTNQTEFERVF
active: [4] 0.403
inactive: lapatinib -0.103 | pictilisib 0.034 | crizotinib 0.067 | [1] 0.066 | duvelisib -0.026 | gandotinib 0.074 | tozasertib -0.108 | doramapimod -0.02 | bafetinib -0.125 | [2] -0.056 | nilotinib -0.035 | [3] 0.255 | dasatinib 0.003 | [5] -0.007 | quisinostat -0.028 | tipifarnib -0.016 | [6] 0.009 | [7] 0.078 | [8] -0.04

CDC42EP4 (UniProt Q9H3Q1)
Chain of UniProt Q9H3Q1 (Q9H3Q1 whole entry, looked up): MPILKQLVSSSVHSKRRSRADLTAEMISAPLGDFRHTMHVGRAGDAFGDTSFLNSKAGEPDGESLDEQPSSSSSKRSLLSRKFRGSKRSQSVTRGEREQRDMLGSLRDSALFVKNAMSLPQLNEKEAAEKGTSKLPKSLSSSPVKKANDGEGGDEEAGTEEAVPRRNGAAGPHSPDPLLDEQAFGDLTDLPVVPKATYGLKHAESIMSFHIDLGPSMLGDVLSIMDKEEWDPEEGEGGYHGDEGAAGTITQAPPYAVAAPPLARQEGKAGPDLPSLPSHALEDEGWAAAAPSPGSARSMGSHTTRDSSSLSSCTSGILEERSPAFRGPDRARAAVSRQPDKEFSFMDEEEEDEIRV
inactive: lapatinib 0.031 | pictilisib 0.029 | crizotinib -0.017 | [1] -0.047 | duvelisib -0.029 | tozasertib -0.017 | doramapimod 0.157 | bafetinib -0.027 | [2] 0.102 | nilotinib 0.061 | [3] -0.043 | dasatinib 0.039 | [4] -0.026 | [5] -0.028 | quisinostat -0.045 | tipifarnib 0.006 | [6] -0.02 | [7] -0.025 | [8] 0.02
active: gandotinib 0.223

BORCS5 (UniProt Q969J3)
inactive: lapatinib 0.015 | pictilisib 0.096 | crizotinib -0.002 | [1] 0.037 | duvelisib 0.037 | gandotinib -0.038 | tozasertib 0.007 | doramapimod -0.011 | bafetinib -0.042 | [2] -0.006 | nilotinib 0.064 | [3] -0.021 | dasatinib -0.025 | [4] 0.082 | [5] -0.003 | quisinostat -0.017 | tipifarnib -0.061 | [6] -0.017 | [7] -0.029 | [8] -0.009

CHCHD2 (UniProt Q9Y6H1)
inactive: lapatinib 0.035 | pictilisib 0 | crizotinib 0.119 | [1] 0.044 | duvelisib -0.008 | gandotinib 0.021 | tozasertib 0.102 | doramapimod -0.021 | bafetinib 0.288 | [2] -0.138 | nilotinib -0.102 | [3] 0.039 | dasatinib 0.016 | [4] -0.075 | [5] 0.031 | quisinostat -0.049 | tipifarnib 0.058 | [6] -0.014 | [7] -0.029 | [8] 0.136

CDC7 (UniProt O00311)
inactive: lapatinib 0.112 | pictilisib -0.067 | crizotinib -0.024 | duvelisib -0.007 | gandotinib 0.047 | tozasertib -0.01 | doramapimod 0.06 | bafetinib 0.009 | [2] 0.087 | nilotinib -0.049 | [3] 0.028 | dasatinib 0.029 | [4] 0.059 | [5] 0.001 | quisinostat -0.047 | tipifarnib -0.009 | [6] 0.015 | [7] -0.022 | [8] -0.016
active: [1] -0.335

CDC40 (UniProt O60508)
inactive: lapatinib -0.028 | pictilisib 0.039 | crizotinib -0.053 | [1] -0.027 | duvelisib 0 | gandotinib 0.002 | tozasertib -0.038 | doramapimod -0.005 | bafetinib -0.033 | [2] 0.006 | nilotinib -0.015 | [3] -0.026 | dasatinib -0.005 | [4] 0.039 | [5] 0.058 | quisinostat -0.138 | tipifarnib 0.046 | [6] 0.02 | [7] 0.063 | [8] 0.097

CDC16 (UniProt Q13042)
Chain of UniProt Q13042 (Q13042 whole entry, looked up): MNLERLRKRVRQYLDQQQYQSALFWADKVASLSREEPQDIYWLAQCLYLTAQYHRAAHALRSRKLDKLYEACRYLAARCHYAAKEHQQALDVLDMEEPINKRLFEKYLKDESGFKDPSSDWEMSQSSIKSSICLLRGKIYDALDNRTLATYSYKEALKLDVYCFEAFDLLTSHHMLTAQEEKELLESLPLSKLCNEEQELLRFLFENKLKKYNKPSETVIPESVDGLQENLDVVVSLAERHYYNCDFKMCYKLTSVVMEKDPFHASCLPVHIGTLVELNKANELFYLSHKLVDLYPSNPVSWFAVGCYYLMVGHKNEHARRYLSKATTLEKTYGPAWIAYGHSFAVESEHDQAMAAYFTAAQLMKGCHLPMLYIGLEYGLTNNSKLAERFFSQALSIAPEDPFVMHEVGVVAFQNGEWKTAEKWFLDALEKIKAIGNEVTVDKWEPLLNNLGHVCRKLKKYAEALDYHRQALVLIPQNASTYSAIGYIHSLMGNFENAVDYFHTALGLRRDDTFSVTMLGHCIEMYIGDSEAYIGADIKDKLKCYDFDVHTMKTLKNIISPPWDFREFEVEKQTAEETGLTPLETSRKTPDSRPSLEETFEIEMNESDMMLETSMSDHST
inactive: lapatinib 0.016 | pictilisib 0 | crizotinib 0.009 | [1] 0.047 | duvelisib 0.011 | gandotinib -0.095 | tozasertib 0.06 | doramapimod 0.014 | bafetinib -0.039 | [2] -0.057 | nilotinib -0.013 | [3] 0.023 | dasatinib -0.012 | [4] -0.027 | [5] 0.019 | quisinostat 0.01 | tipifarnib 0.017 | [6] 0.024 | [7] -0.019 | [8] -0.014

C2CD5 isoform 3 (UniProt Q86YS7)
Chain of UniProt Q86YS7 (Q86YS7 whole entry, looked up): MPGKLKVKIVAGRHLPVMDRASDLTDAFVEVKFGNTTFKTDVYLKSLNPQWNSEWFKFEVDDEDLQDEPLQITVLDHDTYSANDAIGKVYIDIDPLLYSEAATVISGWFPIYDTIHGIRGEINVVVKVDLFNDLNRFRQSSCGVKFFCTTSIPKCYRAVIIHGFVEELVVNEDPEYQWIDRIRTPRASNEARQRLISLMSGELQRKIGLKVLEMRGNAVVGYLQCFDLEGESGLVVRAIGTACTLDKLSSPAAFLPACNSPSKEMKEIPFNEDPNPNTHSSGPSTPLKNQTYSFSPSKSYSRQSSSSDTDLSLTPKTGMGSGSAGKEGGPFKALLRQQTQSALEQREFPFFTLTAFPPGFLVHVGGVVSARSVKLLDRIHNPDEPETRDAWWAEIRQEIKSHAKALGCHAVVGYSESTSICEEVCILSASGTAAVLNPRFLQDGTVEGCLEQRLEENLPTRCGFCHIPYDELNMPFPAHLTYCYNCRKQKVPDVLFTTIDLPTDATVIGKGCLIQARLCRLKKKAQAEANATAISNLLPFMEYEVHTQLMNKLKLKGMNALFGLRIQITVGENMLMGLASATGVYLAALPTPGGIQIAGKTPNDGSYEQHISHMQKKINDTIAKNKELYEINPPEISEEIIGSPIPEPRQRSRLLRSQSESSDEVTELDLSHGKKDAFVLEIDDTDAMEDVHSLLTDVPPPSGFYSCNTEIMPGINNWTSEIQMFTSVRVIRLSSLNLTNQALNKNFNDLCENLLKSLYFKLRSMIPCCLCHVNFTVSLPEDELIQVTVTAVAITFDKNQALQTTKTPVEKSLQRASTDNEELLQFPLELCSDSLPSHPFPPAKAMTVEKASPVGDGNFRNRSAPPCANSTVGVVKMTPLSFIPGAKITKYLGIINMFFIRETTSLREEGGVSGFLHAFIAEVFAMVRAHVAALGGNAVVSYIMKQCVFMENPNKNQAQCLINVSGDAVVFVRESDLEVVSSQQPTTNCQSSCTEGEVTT
active: [1] -0.26 | [2] 0.28
inactive: lapatinib -0.031 | pictilisib -0.029 | crizotinib -0.028 | duvelisib -0.009 | gandotinib 0.125 | tozasertib -0.038 | doramapimod 0.035 | bafetinib -0.056 | nilotinib -0.036 | [3] 0.074 | dasatinib -0.053 | [4] 0.046 | [5] 0.01 | quisinostat 0.013 | tipifarnib -0.053 | [6] 0.024 | [7] 0.01 | [8] -0.044

BLM (UniProt P54132)
active: gandotinib -0.267
inactive: lapatinib -0.007 | pictilisib -0.068 | crizotinib -0.003 | [1] 0.192 | duvelisib 0.018 | tozasertib 0.057 | doramapimod 0.018 | bafetinib -0.049 | [2] -0.251 | nilotinib -0.002 | [3] 0.014 | dasatinib -0.013 | [4] 0 | [5] 0.048 | quisinostat 0.109 | tipifarnib 0.041 | [6] -0.013 | [7] -0.025 | [8] 0.018

CDC42BPA isoform 6 (UniProt Q5VT25)
Chain of UniProt Q5VT25 (Q5VT25 whole entry, looked up): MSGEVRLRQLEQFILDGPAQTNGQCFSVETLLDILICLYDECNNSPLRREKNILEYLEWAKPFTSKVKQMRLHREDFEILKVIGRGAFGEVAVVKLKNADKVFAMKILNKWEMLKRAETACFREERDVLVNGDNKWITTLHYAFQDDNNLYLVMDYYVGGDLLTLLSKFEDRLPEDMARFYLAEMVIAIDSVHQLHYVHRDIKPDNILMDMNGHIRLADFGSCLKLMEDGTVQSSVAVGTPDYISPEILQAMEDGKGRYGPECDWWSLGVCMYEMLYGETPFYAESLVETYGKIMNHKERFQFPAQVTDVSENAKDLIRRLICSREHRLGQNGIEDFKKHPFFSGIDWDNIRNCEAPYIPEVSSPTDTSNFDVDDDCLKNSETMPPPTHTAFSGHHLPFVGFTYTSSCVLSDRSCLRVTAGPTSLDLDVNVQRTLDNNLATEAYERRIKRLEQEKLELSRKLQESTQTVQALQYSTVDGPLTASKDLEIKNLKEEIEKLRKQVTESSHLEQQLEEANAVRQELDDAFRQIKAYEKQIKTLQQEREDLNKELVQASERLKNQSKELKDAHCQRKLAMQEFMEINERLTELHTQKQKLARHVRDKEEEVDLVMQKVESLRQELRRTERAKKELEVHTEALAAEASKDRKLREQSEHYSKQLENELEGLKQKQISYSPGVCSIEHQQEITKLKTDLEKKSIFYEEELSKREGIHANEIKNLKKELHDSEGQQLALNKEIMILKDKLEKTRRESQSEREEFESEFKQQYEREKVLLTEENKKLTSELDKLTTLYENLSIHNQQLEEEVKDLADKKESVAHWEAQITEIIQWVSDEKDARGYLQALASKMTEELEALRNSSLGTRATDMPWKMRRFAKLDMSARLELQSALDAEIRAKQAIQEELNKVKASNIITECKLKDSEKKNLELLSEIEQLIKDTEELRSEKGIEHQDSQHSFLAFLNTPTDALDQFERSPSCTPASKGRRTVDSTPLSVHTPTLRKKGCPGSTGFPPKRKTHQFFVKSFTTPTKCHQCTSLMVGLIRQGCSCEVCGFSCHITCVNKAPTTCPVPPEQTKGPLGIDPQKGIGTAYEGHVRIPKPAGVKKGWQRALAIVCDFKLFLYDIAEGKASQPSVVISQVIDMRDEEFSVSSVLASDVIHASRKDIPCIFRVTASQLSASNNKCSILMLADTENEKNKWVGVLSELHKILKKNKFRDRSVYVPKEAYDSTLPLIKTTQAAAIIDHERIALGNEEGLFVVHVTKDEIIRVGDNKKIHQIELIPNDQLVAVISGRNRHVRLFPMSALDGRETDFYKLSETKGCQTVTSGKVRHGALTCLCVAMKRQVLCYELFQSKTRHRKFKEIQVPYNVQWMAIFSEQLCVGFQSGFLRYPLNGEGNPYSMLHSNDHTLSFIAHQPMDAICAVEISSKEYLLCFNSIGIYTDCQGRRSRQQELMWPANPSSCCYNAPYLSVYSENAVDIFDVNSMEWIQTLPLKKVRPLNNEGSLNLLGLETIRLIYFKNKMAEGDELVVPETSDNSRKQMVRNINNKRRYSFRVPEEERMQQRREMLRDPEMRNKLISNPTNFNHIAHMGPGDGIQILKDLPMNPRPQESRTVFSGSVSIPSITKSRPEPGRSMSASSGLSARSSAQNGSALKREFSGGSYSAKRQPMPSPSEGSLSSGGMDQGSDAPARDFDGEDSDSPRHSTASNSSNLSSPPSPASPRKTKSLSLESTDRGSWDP
inactive: lapatinib -0.029 | pictilisib -0.041 | crizotinib -0.061 | [1] 0.024 | duvelisib -0.007 | gandotinib -0.05 | tozasertib 0.032 | doramapimod 0.075 | bafetinib -0.056 | [2] 0.03 | nilotinib -0.01 | [3] 0.003 | dasatinib 0.012 | [4] 0.013 | [5] 0.048 | quisinostat 0.025 | tipifarnib 0 | [6] 0.004 | [7] -0.002 | [8] 0.024

CENPQ (UniProt Q7L2Z9)
Chain of UniProt Q7L2Z9 (Q7L2Z9 whole entry, looked up): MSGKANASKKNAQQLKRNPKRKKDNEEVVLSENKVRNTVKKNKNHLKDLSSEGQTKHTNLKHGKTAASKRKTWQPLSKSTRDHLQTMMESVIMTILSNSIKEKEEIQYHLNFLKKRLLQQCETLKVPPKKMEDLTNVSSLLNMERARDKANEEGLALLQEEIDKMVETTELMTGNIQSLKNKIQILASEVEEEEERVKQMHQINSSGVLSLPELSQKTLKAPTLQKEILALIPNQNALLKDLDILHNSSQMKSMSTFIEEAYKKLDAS
inactive: lapatinib 0.101 | pictilisib 0.015 | crizotinib -0.028 | [1] -0.226 | duvelisib -0.027 | gandotinib 0.071 | tozasertib -0.196 | doramapimod 0.001 | bafetinib 0.017 | [2] -0.013 | nilotinib -0.025 | [3] 0.044 | dasatinib 0 | [4] -0.036 | [5] -0.015 | quisinostat 0.07 | tipifarnib -0.076 | [6] 0.047 | [7] 0.164 | [8] -0.107
